High-throughput results deposited in PubChem by several laboratories.
dFosB act: activators of delta FosB homodimer, primary screen, biochemical, fluorescence polarization, TAMRA-CDK5 oligo, single point | Protein FosB (Mus musculus), P13346 | purified delta FosB; percent of positive-control signal above neutral wells | activation, % at 25 µM | actives 0.99% (n = 340,000) | AID 493131, 2011;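 active = mean activation above about 17%, with every replicate also reaching it, limit read from the data, passing the limit was not always enough; inconclusive = only one of the two conditions met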
Target sequence (P13346 whole entry, looked up): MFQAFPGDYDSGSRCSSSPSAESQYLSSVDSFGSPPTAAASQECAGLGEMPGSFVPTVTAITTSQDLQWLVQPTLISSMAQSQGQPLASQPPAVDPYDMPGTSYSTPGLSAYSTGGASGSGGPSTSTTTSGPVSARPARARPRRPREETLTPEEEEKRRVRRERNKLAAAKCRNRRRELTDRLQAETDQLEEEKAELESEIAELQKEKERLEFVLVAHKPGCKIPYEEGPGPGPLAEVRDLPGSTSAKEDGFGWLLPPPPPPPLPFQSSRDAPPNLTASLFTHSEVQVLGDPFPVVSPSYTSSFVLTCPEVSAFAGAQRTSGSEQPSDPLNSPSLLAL
CR mimetic SO: reduction of superoxide in aged yeast, primary screen, HTS; S. cerevisiae aged cells, superoxide DHE fluorescence; stronger effect = lower value; superoxide response (% of plate mean), % at 10 µM; actives 0.18% (n = 330,000);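 active = superoxide response under a set limit, about three screen SD below normal, cut at about 65% in these data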;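 also: yeast aged for seven days with compound at 30 °C before DHE staining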
NALP1 inh: NALP1 inflammasome inhibitors in reconstituted yeast, colorimetric, S. cerevisiae, triplicate retest; actives 0.61% (n = 280,000); inhibition, % at 10 µM; S. cerevisiae NALP1/ASC/caspase-1 growth, X-gal OD620, 72 h; AID 2071, 2009; in the data active = inhibition mostly above about 24%, no sharp cut-off; inactive = mostly below about 32%
NR3A LBD binder: binders of NR3A ligand-binding domain, primary screen, biophysical, differential scanning fluorimetry, uHTS | AID 1259313, 2017 | Glutamate receptor ionotropic, NMDA 3A (GRIN3A) ligand-binding domain | Tm shift relative to glycine control, % at 25 µM | NR3A LBD differential scanning fluorimetry, Tm shift; 0% = protein alone, 100% = glycine-bound protein | actives 2.5% (n = 340,000);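 active = melting temperature shift of at least 10% of the positive control shift, at one fixed dose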
UBC13 inh: UBC13 polyubiquitin chain formation inhibitors, primary screen, biochemical, TR-FRET, uHTS; Ubiquitin-conjugating enzyme E2 N (Homo sapiens), P61088; inhibition, % at 20 µM; actives 0.47% (n = 330,000); AID 485273, 2010; in the data active = inhibition above about 45%, passing the limit was not always enough; inconclusive = no clear call, values can overlap the other calls
Target sequence (P61088 whole entry, looked up): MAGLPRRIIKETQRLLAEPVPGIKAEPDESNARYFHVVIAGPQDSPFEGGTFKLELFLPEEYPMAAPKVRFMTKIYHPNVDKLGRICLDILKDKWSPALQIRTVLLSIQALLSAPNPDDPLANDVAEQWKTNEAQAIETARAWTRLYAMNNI
Of the large screens only hits and unclear results are named; the others gave an inactive call. Compounds with a hit are over-represented: about 4.3% of the library has one in this group of screens.

O=S(=O)(c1ccc2nc(N3CCN(c4ccccc4F)CC3)ccc2c1)N1CCCCC1	none
CCCCc1nc(SCC(=O)Nc2cccc(Cl)c2)n[nH]1	none
COc1cccc(/C=C/C(=O)OCC(=O)NCC2CCCCC2)c1OC	none (no result: NALP1 inh)
O=C(Nc1nc(-c2cccs2)cs1)c1ccc(Cl)s1	NR3A LBD binder 28
CCOc1ccccc1NC(=O)CCS(=O)(=O)c1ccc(Br)cc1	none
Nc1nc(SCC(=O)c2cc3ccccc3o2)n[nH]1	NALP1 inh 22
CSc1ccc(C=NNc2ccc(S(=O)(=O)Nc3ccccc3C(=O)O)cc2[N+](=O)[O-])cc1	none (no result: NALP1 inh)
CC(=O)c1ccc(NC(=O)COC(=O)c2ccccc2Sc2ccccc2C#N)cc1	dFosB act 39.5
Nc1ccc2c(c1)C(=O)c1ccc(Br)cc1-2	NR3A LBD binder 25.7 (no result: CR mimetic SO, NALP1 inh, UBC13 inh)
COc1ccc(-c2nn(-c3ccccc3)cc2/C=C/C(=O)OCC(=O)Nc2cccc(C#N)c2)cc1	NR3A LBD binder 25
CCOc1ccc(-n2c(SCC(=O)Nc3ccc(Br)cc3)nc3n[nH]c(C)c3c2=N)cc1	NR3A LBD binder 18.6
CN(Cc1cn(Cc2ccccc2)nc1-c1ccc2c(c1)OCO2)Cc1nccn1C	none
COc1ccc(NC(=O)CC2C(=O)N(c3ccc(Cl)cc3)C(=S)N2CCc2ccncc2)cc1 (stereo unspecified)	NR3A LBD binder 10
Cc1ccc(NC(=S)N2CCN(c3ccccc3F)CC2)c(C)c1	none
Cc1cccc(OCc2nnc(N)s2)c1C	NR3A LBD binder 12
CC(OC(=O)c1ccc(NS(=O)(=O)c2ccc3[nH]c(=O)[nH]c3c2)cc1)C(N)=O (stereo unspecified)	none
Nc1ncnc2c1ncn2[C@@H]1O[C@H](CNC(=O)[C@H]2CCC(=O)N2)[C@@H](O)[C@H]1O	none (no result: NALP1 inh, UBC13 inh)
CCn1cc(CN2CCC(n3nccc3NC(=O)c3ccccc3C)CC2)c(C)n1	none
CCN(CC)c1ccc(N=Cc2ccc([N+](=O)[O-])o2)cc1	NALP1 inh 76.2
O=C(Cn1cc([N+](=O)[O-])cn1)NC1CCCCCC1	none
CC(NC(=O)CNC(=O)c1cccs1)c1cccc(C(F)(F)F)c1 (stereo unspecified)	none (no result: NALP1 inh)
Oc1ccc(/C=N/Nc2nc(N3CCCCCC3)nc(N3CCCCCC3)n2)c(O)c1	NR3A LBD binder 15
COc1ccc(-n2nc(C)c3c(=O)c4c([nH]c32)CCCC4)cc1	none
Cc1ccc(OCC(=O)N(Cc2ccc(N(C)C)cc2)C2CCS(=O)(=O)C2)cc1 (stereo unspecified)	NR3A LBD binder 17
O=C(N/N=C/c1cccc(Oc2ccccc2)c1)c1ccccc1Br	NALP1 inh 32, UBC13 inh inconclusive
NNC(=O)c1cc(-c2ccc(N)cc2)nc2ccc(Br)cc12	NR3A LBD binder 18.1 (no result: dFosB act)
C=CCCC(=O)Nc1nc(C)c(-c2csc(Nc3ccc(Cl)cc3Cl)n2)s1	NR3A LBD binder 12
CCOC(=O)Cc1csc(NC(=O)c2sc3nc4cc(C)ccc4cc3c2N)n1	NR3A LBD binder 28
COc1ccc(CN2C(=NC(=O)c3ccccc3)SC3CS(=O)(=O)CC32)cc1 (stereo unspecified)	none
C=CCNC(=O)N1CCc2[nH]c3ccc(F)cc3c2C1	none
Cc1cc(-n2c(SCC(=O)Nc3ccc(F)c(F)c3)nc3n[nH]c(C)c3c2=N)ccc1Cl	NR3A LBD binder 25.5
COc1cccc(NC(=O)C2CCC(CNS(=O)(=O)c3ccc4c(c3)CC(C)N4C(C)=O)CC2)c1 (stereo unspecified)	none
Nc1ncnc2c1ncn2[C@@H]1O[C@H](CNCc2cccc(C#Cc3ccccc3)c2)[C@@H](O)[C@H]1O	NR3A LBD binder 13 (no result: NALP1 inh, UBC13 inh)
N#CCC(=O)Nc1ccc(C(=O)OCC(=O)Nc2ccccc2Sc2ccccc2)cc1	NR3A LBD binder 16.4
C[C@H](CO)N1C[C@H](C)[C@@H](CN(C)S(=O)(=O)c2cccs2)Oc2ccc(NS(=O)(=O)c3ccccc3)cc2CC1=O	none (no result: NALP1 inh)
CN(C(=O)CSc1nnc(-c2ccc(OC(F)F)cc2)n1N)C1CCS(=O)(=O)C1 (stereo unspecified)	none (no result: NALP1 inh)
CCOC(=O)C1CCN(CC(O)COCc2ccc3c(c2)OCO3)CC1 (stereo unspecified)	none
COc1cc(CNC(C)(C)CO)cc(Br)c1OCc1ccc(Cl)cc1Cl	NALP1 inh 58
Cc1cc(Nc2ccc(Cl)cc2)nc(-c2ccccc2O)n1	NR3A LBD binder 35.4, UBC13 inh inconclusive
Oc1c(Br)cc(Br)cc1CNc1ccc(F)cc1	NR3A LBD binder 11
CCN1C(=O)c2ccc(C(=O)NCc3ccco3)cc2C1=O	NALP1 inh 31
COc1ccc(CNS(=O)(=O)CCNCCc2ccccc2)cc1	none (no result: CR mimetic SO, NALP1 inh, UBC13 inh)
N/C(=N\OC(=O)c1cccc2ccccc12)c1ccc(Br)cc1	NR3A LBD binder 26.1
O=C(CNS(=O)(=O)c1ccc(Br)s1)NCc1ccccc1	none
CC1=NCCN1S(=O)(=O)c1c(C(C)C)cc(C(C)C)cc1C(C)C	NALP1 inh 28
CN(C(=O)COC(=O)c1cc([N+](=O)[O-])ccc1Sc1ccccc1)C1CCS(=O)(=O)C1 (stereo unspecified)	NALP1 inh 28.1
O=C(Cn1c(-c2ccccc2)noc1=O)Nc1ccc(N2CCCCCC2)cc1	NALP1 inh 36
CCOc1ccc(C(O)(CCC(C)C)C(CN2CCOCC2)c2ccccc2)cc1 (stereo unspecified)	none
C=CCCC(=O)Nc1nc(C)c(-c2csc(Nc3cc(Cl)ccc3OC)n2)s1	none
CC(C)CN(C(=O)c1ccc(-n2cncn2)c([N+](=O)[O-])c1)C1CCS(=O)(=O)C1 (stereo unspecified)	none (no result: NALP1 inh)
c1ccc(C2Nc3cccc4cccc(c34)N2)cc1	none
Cc1ccc2[nH]c(C(=O)N/N=C/c3ccc([N+](=O)[O-])cc3)c(C)c2c1	NR3A LBD binder 20
CC1(C)SC[C@H](C(=O)Nc2cccc(Cl)c2)N1C=O	NALP1 inh 37.3
O=C(CCCCCn1c(SCC(=O)c2ccccc2)nc2ccccc2c1=O)NCc1ccco1	none
COc1ccc(-c2nn(-c3ccccc3)cc2/C=C/C(=O)OCC(=O)Nc2ccc(C#N)cc2)cc1	none
COc1ccc(C)cc1Nc1n[n+](-c2ccccc2)c(-c2ccc(SC)cc2)s1	NR3A LBD binder 26.9
O=C(c1ccc(COc2ccc3ccccc3c2)o1)N1N=C(C(F)F)CC1(O)C(F)F (stereo unspecified)	NR3A LBD binder 20 (no result: NALP1 inh)
O=[N+]([O-])c1cc(C(F)(F)F)ccc1NCCc1c[nH]c2ccc(O)cc12	NR3A LBD binder 28.8
Cc1ccc2oc(=O)c3cnn(CC(=O)N(CCN(C)C)Cc4ccco4)c3c2c1	NALP1 inh 41
